From PubChem BioAssay (NCATS)
Some of the results follow. The source made the active and inactive calls. Calls follow the shape of the dose curve; as a rule, active = well fitted inhibition curve with a large enough effect; inconclusive = small, poorly fitted or top-dose-only effect, or another doubt; inactive = no such curve, though single readings can be large or run the other way.

Biological target: Vitamin D3 receptor (Homo sapiens) (UniProt P11473)
Experiment: qHTS for Inhibitors of the vitamin D receptor (VDR): Hit Validation using a Beta-Lactamase Assay (AID 602202)
Conditions: VDR beta-lactamase reporter cells, FRET ratio, cells co-treated with VDR agonist LG190178; series mostly up to 46.1 µM
From the text: The vitamin D receptor (VDR) is a ligand-activated transcription factor and is partially responsible for the regulation of the endocrine system. This includes the transcriptional regulation of genes involved in the production of the parathyroid hormone (PTH) and the regulation of the blood calcium level. High levels of PHT can cause hypercalcemia in the case of primary and tertiary hyperparathyroidism. The VDR-mediated gene regulation, activated by its ligand 1,25-dihydroxyvitamin D3 (1,25-(OH)2D3), is governed by the recruitment of coactivators. Our hypothesis is that small molecules, with the ability to inhibit the interaction between VDR and certain coactivators, are able to selectively modulate VDR-mediated transcription. Our long term objective is the application these VDR-coactivator inhibitors to study the role of VDR-coactivator binding for specific VDR regulated genes. Ultimately, these molecules can be developed into new treatments for hypercalcemic hyperparathyroidism. No small molecule or non-peptide inhibitors are known for the VDR-coactivator interaction.
In a collaboration between the University of Wisconsin, Milwaukee and the NIH Chemical Genomics Center (NCGC) a HTS-compatible enzymatic assay was developed. The assay uses fluorescence polarization as its read-out to measure the inhibition between VDR and coregulator peptide SRC2-3 exerted by small molecules. This assay was used to screen the NIH Molecular Libraries Small Molecule Repository (MLSMR). The cell-based VDR transcription assay was carried out with commercially available stably transfected HEK293 cells. The cell line expresses a fusion protein of VDR-GAL4 DNA binding domain, which is activated by agonist LG190178 and induces transcription of a beta-lactamase reporter gene under control of an UAS response element. Successful activation is detected by a decrease in time-resolved fluorescence resonance energy transfer (TR-FRET) caused by enzymatic cleavage of fluorescent betalactam substrate added after 24h incubation. The cleaved substrate concentration was quantified by measuring the fluorescence emission at 447 nm.
NIH Chemical Genomics Center [NCGC]
NIH Molecular Libraries Probe Centers Network [MLPCN]
Assay Submitter (PI): Alexander Arnold, University of Wilwaukee
Plate: 384 black clear bottom, tissue culture treated
Step 1: Plate 20,000 cell per well (32 uL)
Step 2: 4 hours incubatio
Step 3: Add screening compounds
Step 5: 18 hour incubation
Step 6: Add FRET reagent (6 uL)
Step 7: 2 hour incubation
Potency is read from the fitted curve at half-maximal effect.

Vitamin D3 receptor (Homo sapiens), sequence (P11473 whole entry, looked up): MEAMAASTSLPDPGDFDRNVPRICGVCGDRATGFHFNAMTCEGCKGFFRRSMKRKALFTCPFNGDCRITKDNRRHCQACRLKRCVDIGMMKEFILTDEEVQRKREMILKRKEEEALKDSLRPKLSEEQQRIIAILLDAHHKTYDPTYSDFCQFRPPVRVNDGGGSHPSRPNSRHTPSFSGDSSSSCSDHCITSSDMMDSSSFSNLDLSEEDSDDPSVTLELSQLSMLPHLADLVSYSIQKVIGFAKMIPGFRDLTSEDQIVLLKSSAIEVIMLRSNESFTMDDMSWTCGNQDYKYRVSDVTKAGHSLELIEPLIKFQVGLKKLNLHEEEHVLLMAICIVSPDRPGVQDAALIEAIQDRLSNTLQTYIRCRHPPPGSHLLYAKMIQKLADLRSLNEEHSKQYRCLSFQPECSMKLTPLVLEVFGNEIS

Potency, inactive:
CCOC(=O)c1sc(NC(=O)CSc2nc(C)cc(C(F)(F)F)n2)c(C#N)c1C
O=C(/C=C/c1ccc(Cl)cc1Cl)c1cccnc1
O=c1cc(CO)oc(C(Nc2cccc(C(F)(F)F)c2)c2ccccn2)c1O (stereo not drawn)
CCOC(=O)N1CCN(C(c2cccnc2)c2ccc3cccnc3c2O)CC1 (stereo not drawn)
O=C(/C=C/c1ccccc1)c1ccccc1O
CN(C)N=Nc1ccc2nc[nH]c2c1
O=C(/C=C/c1ccc(Cl)c([N+](=O)[O-])c1)c1cccnc1
CC1CCN(C(=S)c2ccc(-c3ccc(Cl)cc3Cl)o2)CC1
c1ccc2c(C[n+]3csc4ccccc43)cccc2c1
COc1ccc(OCc2nnc3n2N=C(c2ccccc2)C(CC(=O)O)S3)cc1 (stereo not drawn)
C=CCOc1ccc(/C=C2/C(=O)ON=C2C)cc1OCC
Cc1cccc(Oc2c([N+](=O)[O-])c(=O)n(C)c3ccccc23)c1
O=C(Nc1nc(-c2ccncc2)cs1)C1COc2ccccc2O1 (stereo not drawn)
Cc1ccc(-c2nc3ccccn3c2Nc2c(C)cccc2C)o1
CC(=O)N1CC[n+]2c(-c3ccc([N+](=O)[O-])cc3)csc21
CCOC(=O)c1sc(=S)n2c1[nH]c(=O)c1ccc(C(=O)OC)cc12
O=c1[nH]c(/C=C\c2cccc(C(F)(F)F)c2)nc(O)c1[N+](=O)[O-]

Potency, active:
CC(=O)N(C1=C(Cl)C(=O)c2ccccc2C1=O)c1ccc(C(=O)O)cc1 20.6 µM
CCOc1ccc(N(Cc2ccccc2)C(=O)c2nc(S(C)(=O)=O)ncc2Cl)cc1 20.6 µM
C[C@@H](NC(=O)OC(C)(C)C)c1nnc(S(=O)(=O)Cc2ccccc2)o1 23.1 µM
COc1ccc(CS(=O)/C(Cl)=C(/Cl)C(=O)Nc2ccc(OC)nc2)cc1 (stereo not drawn) 0.731 µM
CSc1nnc(NC(=O)c2nc(S(=O)(=O)Cc3ccc(C)cc3)ncc2Cl)s1 5.8 µM
Cc1cccc(CS(=O)(=O)c2ncc(Cl)c(C(=O)Nc3ccc(F)cc3)n2)c1 5.17 µM
COC(=O)/C=C\C(=O)Nc1cccc([N+](=O)[O-])c1 14.6 µM
O=[N+]([O-])/C=C/c1ccc2c(ccn2Cc2ccccc2)c1 18.4 µM
Cc1cc(C)nc(S/C=C/C(=O)c2ccccc2)n1 3.26 µM
CCCCS(=O)(=O)c1oc(-c2cccs2)nc1S(=O)(=O)c1ccccc1 5.8 µM
Cc1ccc(O)c(NC(=O)CCS(=O)(=O)c2nc(-c3ccc4c(c3)OCO4)cc(C(F)(F)F)n2)c1 23.1 µM
